Screens: PubChem, National Center for Advancing Translational Sciences (NCATS)
HP1b chromo inh – inhibitors of HP1-beta chromodomain binding to methylated histone tails; P83916; AlphaScreen HP1-beta / biotin-H3K9me3 peptide binding; Potency, µM (highest dose often 114 µM), most hits filed as inhibitors; 390,000 tested, 0.56% active; AID 540317; also: nearly all actives have a fitted effect of over 70% in size
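Compound inhibition of the preformed complex between 50 nM HP1-beta and 50 nM biotinylated H3K9me3 peptide was read by AlphaScreen. Buffer was PBS pH 7.4 with 0.01% Tween-20. Incubations ran 30 min at room temperature, with 10 ug/mL donor/acceptor beads.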
G9a block – inhibitors of human histone lysine methyltransferase G9a | Q96KQ7 | G9a H3K9 monomethylation, AlphaScreen, 2 h | Potency, µM (highest dose often 102 µM), actives largely listed as inhibitors | 350,000 tested, 8.8% active; also: nearly all actives have a fitted effect of over 75% in size
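Using a bead-based AlphaScreen, monomethylated H3K9 product from 2 h room-temperature reactions (G9a 20 nM, peptide 500 nM, SAM 20 uM) was detected with 0.5 ug/mL rabbit anti-H3K9me1 antibody.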
JMJD2A Tudor inh – inhibitors of human JMJD2A Tudor domain; O75164; 390,000 tested, 4.4% active; Potency, µM (highest dose often 114 µM), hits mostly inhibitors; AlphaScreen JMJD2A-Tudor / H3K4me3 peptide binding; AID 504339; also: nearly all actives have a fitted effect of over 50% in size
Target sequence (O75164 whole entry, looked up, the tested form may be a part): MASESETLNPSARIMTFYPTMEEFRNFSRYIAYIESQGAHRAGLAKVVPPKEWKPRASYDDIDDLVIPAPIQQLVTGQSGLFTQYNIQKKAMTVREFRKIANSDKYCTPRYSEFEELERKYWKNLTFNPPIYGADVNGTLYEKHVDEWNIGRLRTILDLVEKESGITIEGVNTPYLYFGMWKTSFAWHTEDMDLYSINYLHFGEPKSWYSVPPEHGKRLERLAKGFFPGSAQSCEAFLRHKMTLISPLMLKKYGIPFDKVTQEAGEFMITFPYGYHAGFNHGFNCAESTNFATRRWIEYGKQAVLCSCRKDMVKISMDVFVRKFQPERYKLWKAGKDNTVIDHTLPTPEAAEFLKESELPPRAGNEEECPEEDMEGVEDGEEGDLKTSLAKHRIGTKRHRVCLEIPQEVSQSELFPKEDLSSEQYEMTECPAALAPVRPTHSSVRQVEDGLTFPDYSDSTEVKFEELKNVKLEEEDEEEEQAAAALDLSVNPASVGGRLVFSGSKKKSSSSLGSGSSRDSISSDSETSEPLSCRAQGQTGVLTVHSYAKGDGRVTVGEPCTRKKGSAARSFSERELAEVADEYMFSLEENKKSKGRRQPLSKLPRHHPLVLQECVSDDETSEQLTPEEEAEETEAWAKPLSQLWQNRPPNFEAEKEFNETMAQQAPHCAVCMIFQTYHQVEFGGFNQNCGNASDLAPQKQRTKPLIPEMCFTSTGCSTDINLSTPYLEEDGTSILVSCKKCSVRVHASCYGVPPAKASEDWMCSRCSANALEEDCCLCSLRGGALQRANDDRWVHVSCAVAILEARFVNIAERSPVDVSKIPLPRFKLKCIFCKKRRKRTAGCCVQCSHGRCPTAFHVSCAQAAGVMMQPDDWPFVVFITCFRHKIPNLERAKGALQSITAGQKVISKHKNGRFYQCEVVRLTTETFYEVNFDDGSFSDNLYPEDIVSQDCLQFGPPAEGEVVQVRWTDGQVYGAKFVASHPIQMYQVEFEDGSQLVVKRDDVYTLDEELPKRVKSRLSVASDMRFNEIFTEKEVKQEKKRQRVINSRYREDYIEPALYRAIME
Sfp PPTase inh – blocks B. subtilis Sfp PPTase activity; Q9F4F7; Biochemical Sfp PPTase activity, qHTS; Potency, µM, actives largely listed as inhibitors; 310,000 tested, 3.5% active; AID 1490;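 also: the enzyme is Sfp with the accession as filed and its product quenches rhodamine fluorescence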
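Fluorescence-quenching assay: 15 nM Sfp-PPTase preincubated 15 min at room temperature with compound, then 5 uM rhodamine-CoA and 12.5 uM BHQ-2-labelled YbbR peptide added. Fluorescence (ex 525/em 598 nm) read at start and after 30 min; difference gives rate.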
BAZ2B inh – BAZ2B (human) inhibition; AlphaScreen BAZ2B-H3K14Ac peptide displacement; Q9UIF8; 360,000 tested, 4.4% active; Potency, µM (top dose mostly 114 µM), usual class: inhibitors; also: nearly all actives have a fitted effect of over 60% in size
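Inhibition is scored as reduced AlphaScreen emission. The BAZ2B/b-H3(5-23)K14Ac complex (50 nM each) in PBS pH 7.4, 0.01% Tween-20 meets compound (up to 110 uM) for 30 min at RT before bead addition.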
L3MBTL1 block – inhibitors of human L3MBTL1. Q9Y468. AlphaScreen L3MBTL1–H3K9me1 peptide binding. Potency, µM (highest dose often 57.1 µM), actives largely listed as inhibitors. 230,000 tested, 0.66% active. AID 485360; also: nearly all actives have a fitted effect of over 60% in size
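First, the protein-peptide complex forms for 30 min at room temperature (L3MBTL1 50 nM, biotinylated H3K9me1 peptide 75 nM). Next, compounds are pin-transferred and incubated 30 min. Finally, AlphaScreen beads are added and read after 30 min.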
Hits are given with their value; [ ] = dose if it differs, or a comment. Shown are actives, neighbours in structure and some others; about 12% of the full set was active somewhere. Calls follow the shape of the dose curve; as a rule, active = well fitted curve in the direction sought with a large enough effect; inconclusive = small, poorly fitted or top-dose-only effect, or another doubt; inactive = no such curve, though single readings can be large; an effect the other way counts as inactive or inconclusive.

How did Cc1ccccc1NS(=O)(=O)c1cc(C(=O)NCc2ccncc2)ccc1Cl do in these assays?
HP1b chromo inh: inactive; G9a block: 45µM; JMJD2A Tudor inh: inactive; Sfp PPTase inh: inactive; BAZ2B inh: inactive

Results for C=CCc1ccccc1OCC(O)CN1CCN(c2ccccc2)CC1 (stereo unspecified) ?
HP1b chromo inh: inactive; G9a block: inconclusive; JMJD2A Tudor inh: inconclusive; BAZ2B inh: 50.1µM

What do the screens show for `CCN(Cc1ccccc1)S(=O)(=O)c1ccc(C(=O)N(CCCN(C)C)c2nc3ccc(F)cc3s2)cc1`?
HP1b chromo inh: inactive; JMJD2A Tudor inh: inconclusive; Sfp PPTase inh: 89µM; BAZ2B inh: 28µM

How did O=C(Nc1c2c(nn1-c1ccccc1)CS(=O)C2)c1ccc(Br)o1 (stereo unspecified) do in these assays?
HP1b chromo inh: inactive; G9a block: inactive; JMJD2A Tudor inh: inactive; Sfp PPTase inh: inactive; BAZ2B inh: inactive

How did CCN(CC)S(=O)(=O)c1ccc(NC(=O)CSc2nnc3c(n2)[nH]c2ccccc23)cc1 do in these assays?
HP1b chromo inh: inactive; JMJD2A Tudor inh: inactive

Results for O=C(CSc1nnc([C@@H]2CCCN2)o1)c1ccc(Cl)cc1 ?
HP1b chromo inh: inactive; G9a block: 40µM; JMJD2A Tudor inh: inconclusive; Sfp PPTase inh: inactive; BAZ2B inh: inactive; L3MBTL1 block: inactive

Results for CC(/C=C/c1ccco1)=N\NC(=O)c1cc(Cl)ccc1O ?
HP1b chromo inh: inactive; G9a block: 40µM; JMJD2A Tudor inh: inactive; Sfp PPTase inh: inactive; BAZ2B inh: inactive

How did O=c1cc(-c2ccccc2)[nH]n1-c1ccc([N+](=O)[O-])cc1 do in these assays?
HP1b chromo inh: inconclusive; G9a block: inconclusive; JMJD2A Tudor inh: 35.5µM; Sfp PPTase inh: inactive; BAZ2B inh: 44.7µM; L3MBTL1 block: inactive

What do the screens show for `C/C(=N\Nc1ccccc1)c1c(O)cc(C)oc1=O`?
HP1b chromo inh: inactive; G9a block: 2.5µM; JMJD2A Tudor inh: inactive; Sfp PPTase inh: inactive; BAZ2B inh: inactive; L3MBTL1 block: inactive

How did O=C(NN=Cc1ccccc1O)C(O)(c1ccccc1)c1ccccc1 do in these assays?
HP1b chromo inh: inactive; JMJD2A Tudor inh: inactive

Results for Cc1ccc(S(=O)(=O)N2CCCN(C(=O)c3ccc(-n4nccc4C)cc3)CC2)cc1 ?
HP1b chromo inh: inactive; G9a block: inactive; JMJD2A Tudor inh: inactive; BAZ2B inh: inactive; L3MBTL1 block: inactive

What do the screens show for `COc1ccc2c(c1O)C(=O)c1ccccc1C2=O`?
G9a block: inactive[12.7 µM]; Sfp PPTase inh: inactive; BAZ2B inh: inactive; L3MBTL1 block: inactive

How did Oc1c(C(c2ccccc2)N2CCCCC2)sc2ncnn12 (stereo unspecified) do in these assays?
HP1b chromo inh: inactive; G9a block: inactive; JMJD2A Tudor inh: inactive; Sfp PPTase inh: inactive; BAZ2B inh: inactive; L3MBTL1 block: inconclusive

Results for Cc1ccn2cc(CC(=O)O)nc2c1 ?
HP1b chromo inh: 71µM; G9a block: 20µM; JMJD2A Tudor inh: 40µM; Sfp PPTase inh: 56µM; BAZ2B inh: 56µM; L3MBTL1 block: inconclusive

Results for COc1ccc([C@H]2C=C(C(=O)O)O[C@@H](OCCCCO)C2)cc1 ?
HP1b chromo inh: inactive; G9a block: inactive[12.7 µM]; JMJD2A Tudor inh: 56µM; Sfp PPTase inh: inactive; BAZ2B inh: inconclusive

How did CC[C@]12c3[nH]c4cc(CCC(=O)N(C)C)ccc4c3CCN1C(=O)[C@@H](CC(=O)NCc1cccc(C(F)(F)F)c1)C[C@@H]2C(=O)N1CCN(C(=O)c2ccco2)CC1 do in these assays?
HP1b chromo inh: inactive; JMJD2A Tudor inh: inactive; L3MBTL1 block: inactive

Results for O=C(CSc1ncc(-c2ccc(F)cc2)n1Cc1ccco1)Nc1ccc2c(c1)OCO2 ?
HP1b chromo inh: inactive; G9a block: inconclusive; JMJD2A Tudor inh: 44.7µM; Sfp PPTase inh: inactive; BAZ2B inh: 11.2µM

What do the screens show for `Cc1ccc(Nc2nc(N)c([N+](=O)[O-])c(N3CCOCC3)n2)cc1C`?
HP1b chromo inh: inactive; G9a block: inconclusive; JMJD2A Tudor inh: inconclusive; Sfp PPTase inh: inactive; BAZ2B inh: inactive; L3MBTL1 block: inactive

Results for COCCCNCCOc1ccccc1-c1ccccc1 ?
HP1b chromo inh: inactive; G9a block: 7.9µM; JMJD2A Tudor inh: 25µM; Sfp PPTase inh: inactive; BAZ2B inh: inactive; L3MBTL1 block: inconclusive

What do the screens show for `COc1ccc(S(=O)(=O)NNC(=O)Cc2csc(C)n2)cc1[N+](=O)[O-]`?
HP1b chromo inh: inactive; G9a block: inconclusive; JMJD2A Tudor inh: inconclusive; BAZ2B inh: 79µM; L3MBTL1 block: inconclusive

Results for COc1cccc(C(=O)N2CCN(Cc3ccc(OC)cc3OC)CC2)c1 ?
HP1b chromo inh: inconclusive; G9a block: 7.94µM; JMJD2A Tudor inh: 12.6µM; Sfp PPTase inh: inactive; BAZ2B inh: 25.1µM; L3MBTL1 block: inactive

How did Cc1cc(N=Nc2ccc(C)c(N=Nc3cc(C)c(N)cc3N)c2)c(N)cc1N do in these assays?
HP1b chromo inh: inconclusive; G9a block: 40µM; JMJD2A Tudor inh: 50µM; Sfp PPTase inh: inconclusive; BAZ2B inh: 40µM

What do the screens show for `O=c1c(-c2cc(F)cc(F)c2)nc2cncnc2n1Cc1ccccc1`?
G9a block: inactive[0.501 µM]; Sfp PPTase inh: inactive

How did C=CCc1cc(Cl)ccc1OCCNCCOC do in these assays?
HP1b chromo inh: inconclusive; G9a block: inconclusive; JMJD2A Tudor inh: 1µM; Sfp PPTase inh: inactive; BAZ2B inh: 50.1µM

Results for O=C1c2ccccc2NC2(CCCCC2)N1c1ccc(O)cc1 ?
HP1b chromo inh: inactive; G9a block: inactive; JMJD2A Tudor inh: inactive; Sfp PPTase inh: inactive; BAZ2B inh: inactive; L3MBTL1 block: inactive[11.4 µM]

Results for COc1ccccc1CNc1ncnc2ccc(-c3cccc(C#N)c3)cc12 ?
G9a block: inactive[0.501 µM]; Sfp PPTase inh: inactive

What do the screens show for `O=C(NCCOCCn1c(=O)oc2ccccc21)Nc1cccc(Cl)c1`?
HP1b chromo inh: inactive; G9a block: inactive; JMJD2A Tudor inh: inactive; BAZ2B inh: inactive

Results for CC(C)(C)/C(O)=C/c1nc2cc(Cl)ccc2oc1=O ?
HP1b chromo inh: inactive; G9a block: 44.7µM; JMJD2A Tudor inh: inconclusive; Sfp PPTase inh: inconclusive; BAZ2B inh: inactive; L3MBTL1 block: inactive

How did COc1ccc(/C(N)=N/OC(=O)c2ccco2)cc1 do in these assays?
HP1b chromo inh: inactive; G9a block: inactive; JMJD2A Tudor inh: inactive; Sfp PPTase inh: inactive; BAZ2B inh: inactive; L3MBTL1 block: inactive

What do the screens show for `O=C(CN1C(=O)C2(OCCO2)c2ccccc21)c1ccc(Br)cc1`?
HP1b chromo inh: inactive; G9a block: 40µM; JMJD2A Tudor inh: inactive; Sfp PPTase inh: inactive; BAZ2B inh: inactive; L3MBTL1 block: inactive

What do the screens show for `C/C(N)=C(/C#N)C(=O)COC(=O)c1ccc(C#N)cc1`?
HP1b chromo inh: inactive; G9a block: 22µM; JMJD2A Tudor inh: inactive; Sfp PPTase inh: inactive; BAZ2B inh: inconclusive; L3MBTL1 block: inconclusive

How did O=C(CSc1nc2ccccc2n1-c1ccccc1)Nc1ncc(Cl)cc1Cl do in these assays?
HP1b chromo inh: inactive; G9a block: inactive; JMJD2A Tudor inh: inactive; Sfp PPTase inh: inactive; BAZ2B inh: inactive; L3MBTL1 block: inactive
